# Source: PubChem BioAssay (Tox21)
# Values without a mark were called inactive. Inconclusive results are not listed. A call without a number means that no potency is given here. The source made the active and inactive calls. Unless noted, the call rests on the fitted dose curve; in most records, active means well fitted curve in the direction sought with a large enough effect in the repeat runs; inconclusive means weak or mixed curves; inactive means no such curve, though single readings can be large; an effect the other way counts as inactive or inconclusive.
# Legend:
# [1] = qHTS assay to identify small molecule agonists of the hypoxia (HIF-1) signaling pathway - cell viability counter screen (AID 1224844; calls by dose curve; further: nearly all actives have a fitted effect of over 50% in size)
# Summary of the method: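 Luminescent ATP content (CellTiter-Glo, 30 min, room temperature) served as the viability measure in HRE-bla ME-180 cells exposed to compounds for 17 hrs in low-serum medium (0.5% dialyzed FBS).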
# [2] = qHTS assay to identify small molecule agonists of H2AX (AID 1224845; active means well fitted activation curve with a large enough effect in the signal ratio in the repeat runs, not every such curve was filed as active; the % refers to the signal ratio)
# Summary of the method: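 Wild-type CHO-K1 cells, plated overnight, exposed 3hr at 37C to 15 concentrations (0.76% DMSO final). Lysed, then HTRF anti-pH2AX (S139) cryptate and anti-H2AX-d2 antibodies, 24 hr room temperature; 665/620 nm emission read.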
# [3] = qHTS assay to identify small molecule agonists of H2AX - cell viability counter screen (AID 1224847; calls by dose curve; further: top concentration of the series differs between compounds; nearly all actives have a fitted effect of over 30% in size)
# Summary of the method: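 Viability of CHO-K1 (wild type) cells after 3 hr compound exposure was measured by CellTiter-Glo luminescence.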
# [4] = qHTS RealTime-Glo MT Cell Viability Assay in HepG2 cells - 24 hour (AID 1224867); further: nearly all actives have a fitted effect of over 50% in size
# Summary of the method: (§1)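 Compound treatment began 5 h after plating HepG2 cells (600/well) with NanoLuc luciferase and prosubstrate. Plates stayed at 37 C for 40 h; luminescence was captured at six time points, 0 h through 40 h.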
# [5] = qHTS RealTime-Glo MT Cell Viability Assay in HEK293 cells - 32 hour (AID 1224868); further: top concentration of the series differs between compounds; nearly all actives have a fitted effect of over 50% in size
# Summary of the method: (§2)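 Quantitative high-throughput screen of the Tox21 10K library in HEK293: cells and RealTime-Glo reagents plated together, compound added at 5 h, luminescence monitored through 40 h at 37 C.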
# [6] = A CellTox Green Cytotoxicity Assay to monitor cytotoxicity in HEK293 cells - 0 hour (AID 1224869); further: nearly all actives have a fitted effect of over 50% in size
# Summary of the method: (§3)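 Each value comes from one timepoint of a single continuous run in which HEK293 cells with CellTox Green were exposed to compound for up to 40 h at 37 C, dye fluorescence rising with cell death.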
# [7] = A CellTox Green Cytotoxicity Assay to monitor cytotoxicity in HEK293 cells - 40 hour (AID 1224871); further: nearly all actives have a fitted effect of over 45% in size
# Summary of the method: as §3
# [8] = qHTS RealTime-Glo MT Cell Viability Assay in HEK293 cells - 16 hour (AID 1224872)
# Summary of the method: as §2
# [9] = qHTS RealTime-Glo MT Cell Viability Assay in HEK293 cells - 40 hour (AID 1224874); settings: RealTime-Glo luminescence; max response: stronger effect = lower value; further: nearly all actives have a fitted effect of over 50% in size
# Summary of the method: (§4)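 qHTS format; HEK293 cells with NanoLuc/prosubstrate reagent, 37 C/5% CO2 for 5 h pre-dosing; compounds 23 nL in DMSO; luminescence at each time point reflects viable cells.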
# [10] = qHTS RealTime-Glo MT Cell Viability Assay in HepG2 cells - 32 hour (AID 1224877); further: nearly all actives have a fitted effect of over 55% in size
# Summary of the method: as §1
# [11] = qHTS RealTime-Glo MT Cell Viability Assay in HEK293 cells - 0 hour (AID 1224880); further: top concentration of the series differs between compounds; nearly all actives have a fitted effect of over 45% in size
# Summary of the method: as §4
# [12] = qHTS RealTime-Glo MT Cell Viability Assay in HepG2 cells - 40 hour (AID 1224870); further: nearly all actives have a fitted effect of over 50% in size
# Summary of the method: (§5)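 HepG2 cells (600/well) mixed with RealTime-Glo MT reagent, settled 5 h at 37 C/5% CO2 before compound addition. Nonlytic NanoLuc luminescence from viable-cell prosubstrate reduction read repeatedly during 40 h treatment at 37 C.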
# [13] = qHTS RealTime-Glo MT Cell Viability Assay in HepG2 cells - 8 hour (AID 1224873); further: nearly all actives have a fitted effect of over 55% in size
# Summary of the method: as §5
# [14] = A CellTox Green Cytotoxicity Assay to monitor cytotoxicity in HepG2 cells - 16 hour (AID 1224876); further: nearly all actives have a fitted effect of over 45% in size
# Summary of the method: (§6)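 Continuous culture of HepG2 cells with a membrane-impermeant DNA dye; rising fluorescence marks dead cells. Compound exposure lasted up to 40 h at 37 C, with reads every 8 h from 0 h.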
# [15] = A CellTox Green Cytotoxicity Assay to monitor cytotoxicity in HepG2 cells - 24 hour (AID 1224878); further: nearly all actives have a fitted effect of over 45% in size
# Summary of the method: as §6
# [16] = A CellTox Green Cytotoxicity Assay to monitor cytotoxicity in HepG2 cells - 40 hour (AID 1224879); further: nearly all actives have a fitted effect of over 40% in size; further: potency means the concentration at half of the fitted maximal effect
# Summary of the method: as §6
# [17] = A CellTox Green Cytotoxicity Assay to monitor cytotoxicity in HEK293 cells - 24 hour (AID 1224875); further: nearly all actives have a fitted effect of over 45% in size
# Summary of the method: as §3
# [18] = qHTS assay to identify small molecule antagonists of the estrogen related receptor (ERR) signaling pathway from Tox21 library (AID 1224848); further: nearly all actives have a fitted effect of over 50% in size
# Summary of the method: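 Luminescent reporter read-out (ONE-Glo) from NTP's ERR cell line after 18 h treatment at 37 C with DMSO-dissolved Tox21 compounds; cells pre-plated 6 h beforehand at 2,000 per well.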
# [19] = qHTS assay to identify small molecule agonists of the estrogen related receptor (ERR) signaling pathway from Tox21 library (AID 1224849; calls by dose curve; further: nearly all actives have a fitted effect of over 15% in size); settings: ERR reporter cell line, ONE-Glo luciferase, 18 h; at 92.4 µM (top of the series) unless noted
# Summary of the method: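 We plated ERR reporter cells, waited 6 h, added compounds in DMSO by pin tool and incubated them 18 h at 37 C. ONE-Glo was then added and luminescence read after 30 min.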
Structure (SMILES),outcome [1],outcome [2],Potency [3],outcome [4],Potency [5],outcome [6],Potency [7],Potency [8],max response [9],outcome [10],Potency [11],outcome [12],outcome [13],outcome [14],outcome [15],Potency [16],outcome [17],Potency [18],"activity change, positive = activation [19]"
O=C(O)Cc1ccc(Cl)cc1Cl,inactive,inactive,inactive,inactive,inactive,inactive,inactive,inactive,-0.186%,inactive,inactive,–,–,–,–,–,–,–,–
CC(C)NCC(O)COc1ccc(COCCOC(C)C)cc1 (configuration not stated),inactive,inactive,inactive,inactive,inactive,inactive,inactive,inactive,3.86%,inactive,inactive,inactive,inactive,inactive,inactive,inactive,–,–,–
Cc1ccccc1C(=O)Nc1ccc(C(=O)N2CCCC(N(C)C)c3ccccc32)cc1 (configuration not stated),inactive,inactive,inactive,inactive,–,inactive,inactive,inactive,–,inactive,inactive,inactive,inactive,inactive,–,6.74 µM (active),inactive,–,–
C#CC(C)N(C)C(=O)Nc1ccc(Cl)cc1 (configuration not stated),inactive,inactive,inactive,inactive,–,inactive,inactive,–,–,inactive,inactive,inactive,inactive,inactive,inactive,inactive,inactive,inactive,5.26%
CCN(C)C(=O)Oc1cccc([C@H](C)N(C)C)c1,inactive,inactive,inactive,inactive,inactive,inactive,inactive,inactive,1.94%,inactive,inactive,inactive,inactive,inactive,inactive,inactive,inactive,–,–
COC(=O)CCc1ccc(OCC(O)CNC(C)C)cc1 (configuration not stated),inactive,inactive,inactive,inactive,inactive,inactive,inactive,–,5.47%,inactive,inactive,inactive,inactive,inactive,inactive,inactive,inactive,inactive,8.83% [at 42.5 µM]
Cc1cccc(C)c1NC(=O)c1ccccc1C(=O)O,inactive,inactive,inactive,inactive,inactive,inactive,inactive,–,2.81%,inactive,inactive,inactive,inactive,inactive,inactive,inactive,inactive,inactive,2.58% [at 42.5 µM]
CN1C(C)(C)CCCC1(C)C,inactive,inactive,inactive,inactive,inactive,inactive,inactive,inactive,-1.11%,inactive,inactive,inactive,inactive,inactive,inactive,inactive,–,–,–
CC(=O)OC(C)OC(=O)C(C)c1ccc(-c2ccccc2)c(F)c1 (configuration not stated),inactive,inactive,inactive,inactive,inactive,inactive,inactive,inactive,3.38%,inactive,inactive,inactive,–,inactive,inactive,inactive,inactive,–,–
C=Cc1ccccn1,inactive,inactive,inactive,inactive,inactive,inactive,inactive,inactive,-0.127%,inactive,inactive,inactive,inactive,inactive,inactive,inactive,inactive,–,–
CN(C)C(=O)CNC(=O)Cc1ccccc1,inactive,inactive,inactive,inactive,inactive,inactive,inactive,inactive,4.97%,inactive,inactive,inactive,inactive,inactive,inactive,inactive,inactive,–,–
Cc1ccccc1OCC(O)CO (configuration not stated),inactive,inactive,inactive,inactive,inactive,inactive,inactive,–,1.4%,inactive,inactive,inactive,inactive,inactive,inactive,inactive,inactive,inactive,1.39% [at 42.5 µM]
CCOC(=O)c1ncn2c1CN(C)C(=O)c1cc(F)ccc1-2,inactive,inactive,inactive,inactive,inactive,inactive,inactive,inactive,-10.6%,inactive,–,inactive,inactive,inactive,inactive,inactive,inactive,–,–
CCOC(=O)CC(=O)c1ccccc1,inactive,inactive,inactive,inactive,inactive,inactive,inactive,inactive,10.1%,inactive,inactive,inactive,inactive,inactive,inactive,inactive,inactive,–,–
